# Results reported in the supplement of paper PMC10720658.
# ± gives the standard deviation of the averaged measurements.
# Tested on: AEK1 (Tb927.3.2440)
# Assay: percent reduction in TR-FRET probe signal relative to DMSO control; higher = stronger displacement of ATP-site probe (binding)
# Conditions: 1 µM; incubation time 1 h
row,Structure (SMILES),percent reduction in TR-FRET probe signal
1,Nc1cccc(-c2cc3c(Oc4cccc(O)c4)ncnc3[nH]2)c1,18.7 ± 22%
2,COc1cc(N2CCC(N3CCN(C)CC3)CC2)ccc1Nc1ncnc(Nc2ccccc2S(=O)(=O)C(C)C)n1,-6.14 ± 6.2%
3,Cc1c(NC(=O)OC[C@@H]2COCCN2)cn2ncnc(Nc3ccc4c(cnn4Cc4cccc(F)c4)c3)c12,-10.7 ± 4.8%
4,COCCOc1ccc2c(c1)ncn2-c1ccc2cccc(N3CCC(N)CC3)c2n1,24.4 ± 7.1%
5,O=c1c(-c2ccc(O)cc2)coc2cc(O)cc(O)c12 [Genistein],23.3 ± 20%
6,COc1ccccc1-c1cc(Nc2cccc(CS(N)(=O)=O)c2)ncn1,-8.94 ± 6.4%
7,Nc1nccc(Oc2ccc(NC(=O)c3c[nH]cc(-c4ccc(F)cc4)c3=O)cc2F)c1Cl,24.6 ± 15%
8,O=c1cc(N2CCOCC2)oc2c(-c3ccccc3)cccc12,-4.66 ± 9.2%
9,COc1ccc(C(=O)Nc2sc3c(c2C(N)=O)CCCC3)cc1OC,1.85 ± 1.5%
10,Oc1ccc(Nc2nc(-c3ccc(Cl)cc3)cs2)cc1,-4.54 ± 4.1%
11,COc1c(C)c(C(=O)c2ccc(N)c(C(=O)[O][Na])c2)n2ccccc12,6.59 ± 7.5%
12,C[C@@]1(C(=O)Nc2ccc(F)nc2)CCCN1c1nc(Nc2cc(C3CC3)[nH]n2)c2cccn2n1,23.1 ± 8.1%
13,Cc1nc(NC(=O)N2CCC[C@H]2C(N)=O)sc1-c1ccnc(C(C)(C)C(F)(F)F)c1,0.68 ± 7.1%
14,Cc1cc(Nc2cc(CN3CCOCC3)c3nc(C)c(Cc4ccc(Cl)cc4F)n3n2)n[nH]1,49 ± 10%
15,COc1ncc(-c2ccc3nccc(-c4ccnnc4)c3c2)cc1NS(=O)(=O)c1ccc(F)cc1F,3.02 ± 16%
16,"Cc1[nH]c(/C=C2\C(=O)Nc3ccccc32)c(C)c1CCC(=O)O [TSU-68 (SU6668, Orantinib)]",1.55 ± 4%
17,COc1cc2c(c(OC)c1OC)-c1c(cc3c(c1OC)OCO3)C[C@@H](C)[C@@H](C)C2 [Schisandrin B (Sch B)],13.6 ± 28%
18,COc1cccc(-n2c(=O)[nH]c3cc(Cl)n(-c4ccc(-c5cccc(OC)c5O)cc4)c3c2=O)c1,-7.49 ± 2.1%
19,COc1ccc2c(c1)c(C1=C(c3c[nH]c4ccccc34)C(=O)NC1=O)cn2CCCN(C)C,4.65 ± 14%

row,Structure (SMILES),percent reduction in TR-FRET probe signal
1,CCNC(=O)Nc1ccc(-c2nc3c(c(N4CCOC[C@@H]4C)n2)CCN(C2COC2)C3)cc1,13.6 ± 12%
2,CNCc1ccc(-c2cc(-c3nc(-c4ccc(S(=O)(=O)C(C)C)cc4)cnc3N)on2)cc1,0.147 ± 8.7%
3,CNC(=O)c1cc(COc2nnc(Nc3ccc(Cl)cc3)c3ccoc23)ccn1 [Telatinib],-1.95 ± 4.8%
4,O=C(NOCC1CC1)c1ccc(F)c(F)c1Nc1ccc(I)cc1Cl,5.58 ± 12%
5,C=CC(=O)Nc1ccc2ncnc(Nc3cccc(Br)c3)c2c1,12 ± 5.5%
6,COc1cc2ncnc(Nc3ccc(O)c(Br)c3)c2cc1OC,-7.2 ± 7.7%
7,Nc1ccc(-c2ccc3ncc4ccc(=O)n(-c5cccc(C(F)(F)F)c5)c4c3c2)cn1 [Torin 2],1.07 ± 4.9%
8,CCCCCCCCc1ccc(CCC(N)(CO)CO)cc1.Cl [Fingolimod (FTY720) HCl],-8.59 ± 6.3%
9,N#C/C(=C(/N)Sc1ccc(N)cc1)c1ccccc1C(F)(F)F,2.78 ± 13%
10,NC1(C(=O)N[C@@H](CCO)c2ccc(Cl)cc2)CCN(c2ncnc3[nH]ccc23)CC1,3.79 ± 1.4%
11,O=C(NC[C@H](O)CO)c1ccncc1Nc1ccc(I)cc1F,8.42 ± 5%
12,CC(O)C(=O)O.CC(O)C(=O)O.CN1CCN(c2ccc3nc(-c4c(N)c5c(F)cccc5[nH]c4=O)[nH]c3c2)CC1 [Dovitinib (TKI-258) Dilactic Acid],10.5 ± 12%
13,CCCCCCCCCCCCc1ccc(S(=O)(=O)Nc2nncs2)cc1,11.2 ± 4.2%
14,Cc1n[nH]c2ccc(-c3cncc(OC[C@@H](N)Cc4ccccc4)c3)cc12,14.1 ± 24%
15,CN1CCC(Nc2nc(Nc3ccc(Oc4ccccc4)cc3)c3c(=O)[nH]cc(Br)c3n2)CC1,35.3 ± 9.5%
16,Cc1cnc(Nc2ccc(F)cc2Cl)nc1-c1c[nH]c(C(=O)N[C@H](CO)c2cccc(Cl)c2)c1,9.02 ± 15%
17,Cc1cc(C(C)Nc2ccccc2)c2nc(N3CCOCC3)cc(=O)n2c1 (configuration not stated),-4.42 ± 15%
18,CCN1CCN(Cc2ccc(C(=O)Nc3ccc(C)c(Oc4ccc5c(c4)CC(=O)N5)c3)cc2C(F)(F)F)CC1,-7.33 ± 8.7%
